The text below walks through data of PubChem BioAssay AID778 (Sanford-Burnham Center for Chemical Genomics, 2007).

The whole screen tested about 96,000 compounds, of which about 20,000 (21%) were called active.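 Rule for the calls: active = CYP2C19 inhibition above a set limit at 5 µM in the primary screen (cut at about 50% in these data); inactive = the rest.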 The list is a sample of the results.

In the assay the target is Cytochrome P450 2C19 (Homo sapiens) (UniProt P33261). Put plainly: blockers of cytochrome P450 2C19 activity – biochemical, luminescence, ADME assay, primary screen (AID 778).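 Note: plate controls were negative control wells for no effect and 2.5 mM tranylcypromine positive control for full effect.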 Particulars: CYP2C19 Supersomes, luciferin-H EGE luminescence, 30 min; at 5 µM; stronger effect = higher value.
Chain of Cytochrome P450 2C19 (Homo sapiens) (P33261 whole entry, looked up): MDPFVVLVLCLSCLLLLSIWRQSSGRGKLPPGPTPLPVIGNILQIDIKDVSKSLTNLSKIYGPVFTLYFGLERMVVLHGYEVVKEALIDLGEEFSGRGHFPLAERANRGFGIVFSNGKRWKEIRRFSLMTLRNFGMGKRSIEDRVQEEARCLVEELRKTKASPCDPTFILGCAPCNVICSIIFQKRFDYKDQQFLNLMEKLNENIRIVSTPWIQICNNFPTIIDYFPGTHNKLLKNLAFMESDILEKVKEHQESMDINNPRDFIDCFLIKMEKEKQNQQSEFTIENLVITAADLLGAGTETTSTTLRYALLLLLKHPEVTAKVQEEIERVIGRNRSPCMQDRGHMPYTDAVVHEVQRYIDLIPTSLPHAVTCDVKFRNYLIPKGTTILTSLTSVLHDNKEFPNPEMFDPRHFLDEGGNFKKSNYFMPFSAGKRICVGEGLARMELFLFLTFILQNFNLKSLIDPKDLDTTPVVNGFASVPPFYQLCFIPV
For `CCC(=O)NC(Nc1cc(C)ccn1)(C(F)(F)F)C(F)(F)F`, the inhibition was 14.8% (inactive).
Regarding `Cc1cccc(C)c1-n1c(C)cc(/C=C2\C(=O)NN(c3ccccc3)C2=O)c1C`, the inhibition is 36.4% (inactive).
Then `CS(=O)(=O)N(CC(=O)N1CCN(c2ccc(F)cc2)CC1)C1CCCCC1`, with 6.9% (inactive).
Then `CCOC(=O)N1CCN(C(=O)C2CC(c3ccc(F)cc3)=NO2)CC1` (stereo not given), with 1.7% (inactive); and `CCCOc1ccccc1C1CC(=O)Nc2cc3c(cc21)OCO3` (stereo not given), with 99.3% (active); and `Cc1cnc(NC(=O)C2CCCC2)s1`, with 17.5% (inactive).
Then `N#CCCN1CCN(S(=O)(=O)c2ccc(S(=O)(=O)N3CCCC3)cc2)CC1`, with -7.1% (inactive); and `O=C(CN1CCOCC1)Nc1c(-c2ccccc2)c2cc(Br)ccc2[nH]c1=O`, with 4.9% (inactive); and `COC(C)(C)[C@]12CC(O)(C(C)C)ON1[C@H]1CCCCC1N2O` (stereo not given in full), with 7% (inactive).
For `CC1(C)C/C(=C(/C#N)C(N)=O)CCO1`, the inhibition was -16.7% (inactive).
Then `COc1ccc(OCC(=O)N2CCN(C(=O)COc3ccccc3)CC2)cc1`, with 19.3% (inactive).
Then `Cc1cc(Nc2ccccc2)n(CCC#N)n1`, with -5.9% (inactive); and `Cc1nnc(NC(=O)Nc2ccc(Cl)c(Cl)c2)s1`, with -9.1% (inactive).
Then `CC(C)Cn1cnc2c1c(=O)n(CC(O)c1ccccc1)c(=O)n2CC(C)C` (stereo not given), with 58.8% (active); and `O=C(c1cccc2ccccc12)N1CCN(c2ccccc2F)CC1`, with 35.4% (inactive).
Regarding `CC(=O)c1cnc(SCCN2C(=O)c3ccccc3C2=O)nc1C`, the inhibition is 57.8% (active).
Then `COC(=O)C1(S(=O)(=O)C2(C(=O)OC)CCCC2)CCCC1`, with 65.4% (active); and `CCN1CCCC1CNC(=O)c1cc2c(=O)n(C)c3ccccc3c2n1C` (stereo not given), with -9.3% (inactive).
In the case of `O=C1NC2(CCCCC2)N=C1c1ccccc1` it was 25% (inactive); in that of `COc1ccc(S(=O)(=O)NC2(C(F)(F)F)N=C3SCCN3C2=O)cc1` (stereo not given), -1.5% (inactive).
In the case of `COc1cc(C2CC(=O)N3CN(Cc4ccccc4)CSC3=C2C#N)ccc1OCc1ccccc1` (stereo not given) it was 33% (inactive); in that of `Cc1ccc(NC(=O)NCC(c2cccnc2)N2CCOCC2)cc1` (stereo not given), -7.8% (inactive); in that of `CC(=O)Nc1cccc(-c2cnc3ccccc3n2)c1`, 14.9% (inactive).
In the case of `CCCc1nc2ccccc2c(=O)n1/N=C/c1ccc(O)c(O)c1`, the inhibition was 54.2% (active).
In the case of `CCOC(=O)c1sc(=S)n2c1[nH]c(=O)c1ccc(C(=O)OC)cc12`, the inhibition is -1.3% (inactive).
As to `Cc1noc(C)c1S(=O)(=O)N(CC(=O)NCc1ccc(Cl)cc1)c1ccc2c(c1)OCO2`, the inhibition is 72.8% (active).
In the case of `O=C(O)c1ccccc1-c1ccccc1C(=O)Nc1cccc2ccccc12` it was 0.9% (inactive); in that of `c1ccc(-c2cn3cccnc3n2)cc1`, 1.9% (inactive); in that of `CCC(=O)Nc1nc(OC)cc(OC)n1`, 2.1% (inactive).
Regarding `Cc1ccc(N(CC(=O)Nc2cc(C)cc(C)c2)S(=O)(=O)c2cccc3nonc23)cc1`, the inhibition is 14.2% (inactive).
In the case of `CC1=C(C(=O)Nc2ccccc2)C(c2ccco2)C(C#N)=C(SCC(N)=O)N1` (stereo not given) it was 2.2% (inactive).
Then `CN(C)c1ccc(CNC2C3CC4CC(C3)CC2C4)cc1` (stereo not given), with 75.5% (active).
In the case of `Oc1ccc2nc(Cc3ccccc3)[nH]c2c1` it was 23.6% (inactive); in that of `CN(C)/C=C(\C#N)C(=O)c1cccnc1Oc1cccc(F)c1`, 40.5% (inactive).
On to `CCOC(=O)CCP(=O)(O)C(O)(c1ccccc1)c1ccccc1`, for which the inhibition is -0.4% (inactive).
Then `O=C(CS(=O)(=O)Cc1ccccc1)Nc1cccnc1`, with 6.9% (inactive); and `C=C(C)Cn1c(C)cc(C)c(S(=O)(=O)c2ccccc2C)c1=O`, with 19.6% (inactive).
On to `Cc1ccc(S(=O)(=O)NCC(=O)OCC(=O)N2CCc3ccccc32)cc1`, for which the inhibition is -3.8% (inactive).
Turning to `Cc1ccccc1CSc1nnc(-c2cccnc2)n1N`, the inhibition is 28.5% (inactive).
For the compound `O=C(NCCN1CCN(Cc2ccccc2)CC1)c1cc2c(=O)[nH]c3ccccc3c2s1`, the inhibition was -2.7% (inactive).
In the case of `O=C(c1ccco1)N1CCN(C(=O)C2CC(c3ccc(Cl)c(Cl)c3)=NO2)CC1` (stereo not given) it was 53.8% (active); in that of `CCN(CC)c1ccc2cc(C(=O)O)c(=O)oc2c1`, -13.2% (inactive); in that of `COC(=O)c1sc(=S)n(-c2ccccc2)c1N`, 17.4% (inactive).
Then `CCCCCCC(=O)N(O)C1CC(=O)N(c2ccccc2)C1=O` (stereo not given), with 27.1% (inactive).
In the case of `Cc1ccccc1C(=O)Nc1cccc(-c2nnc(SCC(=O)O)n2C)c1` it was -18.4% (inactive); in that of `CCCc1nnc(NC(=O)CN2C(=O)c3ccccc3S2(=O)=O)s1`, -6.6% (inactive); in that of `CCC(=O)Nc1cccc(NC(=O)c2cccnc2)c1`, 6.1% (inactive).
With `Fc1ccccc1/C=C1\CCCC2=C1Nc1ncnn1C2c1ccccc1F` (stereo not given), the inhibition was 45.3% (inactive).
In the case of `COc1ccc2c(c1)C(C)=CC(C)(C)N2C(=O)CNCc1ccc2c(c1)OCO2` it was 84.8% (active).
Then `COc1cccc(NC(=O)c2nn(C34CC5CC(CC(C5)C3)C4)cc2[N+](=O)[O-])c1`, with 9.7% (inactive).
Consider `Cc1ccc(NC(=O)COc2ccc(-n3ccnc3)cc2)cc1Cl`, for which the inhibition was 99.2% (active).
Then `COCCCNC(=O)CN1CCN(Cc2ccccc2Cl)C1=O`, with -10.8% (inactive); and `COc1ccc(-c2csc3nc(-c4ccccc4F)oc(=O)c23)cc1OC`, with 25.3% (inactive); and `C=C(Br)Cn1c(CCCC)nc2ccccc21`, with 63.8% (active).
For `N#C/C(=C\c1ccccc1)c1n[nH]c(Cn2cncn2)n1`, the inhibition is 23.3% (inactive).
For `N#Cc1ccccc1-n1c(N)c(C(=O)N2CCCC2)sc1=S`, the inhibition is 17.2% (inactive).
Then `O=C(N1CCOCC1)N(Cc1ccccc1)c1ccccn1`, with 31.3% (inactive); and `CCOC(=O)CSc1nnc(CNC(=O)Cc2ccccc2)n1-c1ccccc1OC`, with 8.2% (inactive); and `Cc1ccc(S(=O)(=O)n2cnc3ccccc32)c(C)c1`, with 4.5% (inactive).
In the case of `O=C(Cn1c(-c2ccc(Cl)cc2)noc1=O)N1CCN(c2ccccc2F)CC1` it was 12.6% (inactive).
In the case of `COC(=O)c1ccccc1NC(=O)c1ccccc1NS(C)(=O)=O` it was 62.7% (active); in that of `Cc1cc(OCCOc2cccc3cccnc23)c(C)cc1Cl`, 73.2% (active).
As to `O=C(C1CC1)N1CCN=C1SCc1ccc(Cl)cc1`, the inhibition was 98.5% (active).
Then `CCc1ccc(NC(=O)CSc2nnc(-c3cnccn3)n2Cc2ccco2)cc1`, with 21.4% (inactive); and `O=C(O)CSCc1ccc(C(=O)O)o1`, with -3% (inactive); and `CC(=O)C1=C(O)C(=O)N(c2ccc(S(N)(=O)=O)cc2)C1c1ccccc1F` (stereo not given), with -8% (inactive).
Then `CCOc1cccc(NC(=O)C2CCCN(S(=O)(=O)c3ccc(OC)cc3)C2)c1` (stereo not given), with 48.2% (inactive); and `O=S(=O)(NCc1ccccn1)c1ccc(F)cc1`, with 40.5% (inactive).
Regarding `CCC(=O)NC(NCC1CCCO1)C(Cl)(Cl)Cl` (stereo not given), the inhibition is 8.6% (inactive).
Then `O=C(CN1C(=O)C2C3C=CC(C3)C2C1=O)NCCc1ccccc1Cl` (stereo not given), with 23.5% (inactive); and `CCOc1ccc(C(=O)NCCCN2CCCC2=O)cc1`, with 15.8% (inactive); and `c1ccc(Cc2nn3c(Cn4cnc5ccccc54)nnc3s2)cc1`, with 39% (inactive).
In the case of `CNC(=O)/C(=C\C=C\c1ccccc1)NC(=O)c1ccc([N+](=O)[O-])cc1` it was 23.9% (inactive); in that of `O=c1cc(CSc2ccccn2)nc(N2CCN(c3ccccc3)CC2)[nH]1`, -0.6% (inactive).
Then `c1ccc2c(C[n+]3csc4ccccc43)cccc2c1`, with 60.7% (active).
With `CCN(C(=O)CSc1ncn[nH]1)c1cccc2ccccc12`, the inhibition was 63.2% (active).
In the case of `CNC(=O)n1ccc(C(=O)N2CCCCC2)n1`, the inhibition was -16.6% (inactive).
Then `Cn1c(C(=O)NCCc2ccsc2)cc2c(=O)n(C)c3ccccc3c21`, with 11.7% (inactive); and `O=C1CCc2cc(S(=O)(=O)N3CCC(C(=O)NCc4ccccc4Cl)CC3)ccc2N1`, with 88.6% (active); and `Cc1ccc2nc(SCc3nnc(-c4ccccc4[N+](=O)[O-])o3)c(C#N)cc2c1`, with 17.1% (inactive).
Then `CC(=O)N(CN1C(=O)C2CC=CCC2C1=O)c1cccc(Cl)c1` (stereo not given), with 46.5% (inactive); and `O=C1c2ccccc2C(=O)N1Cc1cc(-c2ccccc2Cl)no1`, with 37.2% (inactive); and `CCC(CC)C(=O)Nc1cc(C(=O)OC)cc(C(=O)OC)c1`, with 1.1% (inactive).
`NC(=NC(=O)c1ccccc1)C1=C(O)CCC1=O`: the inhibition is -8% (inactive).
Regarding `N=c1c2c(-c3ccccc3)c(-c3ccccc3)oc2ncn1Cc1ccco1`, the inhibition was 19.1% (inactive).
As to `CC(=O)c1cccc(NC(=O)C2CCCN2S(=O)(=O)c2cccc3nsnc23)c1` (stereo not given), the inhibition is 22.5% (inactive).
In the case of `Cc1ccc(NC2=NC(c3ccccc3)n3c(nc(C)cc3=O)N2)cc1` (stereo not given) it was 42.1% (inactive); in that of `Cc1ccc(-n2nc(-c3ccco3)cc2C(=O)NCc2cccnc2)cc1`, 16.2% (inactive); in that of `C=CCC(NCc1ccco1)c1ccc(OC)cc1` (stereo not given), -0.2% (inactive).
Then `CC(=O)c1ccc(Cc2ncc(C(F)(F)F)cc2Cl)s1`, with 16.5% (inactive); and `CCc1ccc(NC(=O)CSc2nc3ccccc3c(=O)n2CCN2CCOCC2)cc1`, with 34.4% (inactive); and `COc1ccc2c(c1)SC(C)CC2=O` (stereo not given), with 79.6% (active).
Then `Cc1n[nH]c(=S)n1/N=C/c1ccc(Br)o1`, with -3.6% (inactive); and `COc1cc(SC)ccc1C(=O)NCCOc1ccccc1Cl`, with 94.9% (active); and `CCOCCN(C=O)c1cccc(OC)c1`, with 26.6% (inactive).
In the case of `O=C(Nc1cccc(Cl)c1)OCc1ccccn1`, the inhibition was 27.1% (inactive).
In the case of `O=C1CCCC(O)=C1C=NCCc1ccccc1`, the inhibition was 12.8% (inactive).
In the case of `CC(N=Cc1nc(-c2ccccc2)oc1O)c1ccccc1` (stereo not given) it was 71.8% (active).
Then `Cc1ccccc1CSc1nnc(-c2ccccn2)n1N`, with 43.6% (inactive); and `COC(=O)c1c(-c2ccc(C)cc2)csc1N`, with 24.4% (inactive); and `Cc1noc(C)c1S(=O)(=O)Nc1ccc(C(=O)O)cc1`, with 2.3% (inactive).
Then `O=C(NCCN1CCOCC1)[C@H](Cc1ccccc1)N1C(=O)c2ccccc2C1=O`, with -8.6% (inactive); and `COCc1cc(C(C)=O)ccc1OC`, with 6.2% (inactive); and `CCOC(=O)CCc1c(C)c2ccc(OCc3nn[nH]n3)c(C)c2oc1=O`, with 0% (inactive).
Consider `CC(=O)Nc1ccc(N2C(=O)CCC2=O)cc1C`, for which the inhibition was 9.8% (inactive).
